PubChem BioAssay (NCATS)
Inconclusive results are not listed. Entries that show only a call come without a potency. The source made the active and inactive calls. Calls come from the whole dose curve; as a rule, active = well fitted inhibition curve with a large enough effect; inconclusive = small, poorly fitted or top-dose-only effect; inactive = flat fitted curve, though single readings scatter.

Each molecule was assayed against Ubiquitin carboxyl-terminal hydrolase 1 (Homo sapiens) (UniProt O94782) (assay: Inhibitors of USP1/UAF1: Pilot qHTS (AID 504865; note: nearly all actives have a fitted effect of over 35% in size)). Settings: purified USP1/UAF1, Ub-rhodamine cleavage fluorescence; series mostly up to 114 µM.
Sequence of Ubiquitin carboxyl-terminal hydrolase 1 (Homo sapiens) (O94782 whole entry, looked up): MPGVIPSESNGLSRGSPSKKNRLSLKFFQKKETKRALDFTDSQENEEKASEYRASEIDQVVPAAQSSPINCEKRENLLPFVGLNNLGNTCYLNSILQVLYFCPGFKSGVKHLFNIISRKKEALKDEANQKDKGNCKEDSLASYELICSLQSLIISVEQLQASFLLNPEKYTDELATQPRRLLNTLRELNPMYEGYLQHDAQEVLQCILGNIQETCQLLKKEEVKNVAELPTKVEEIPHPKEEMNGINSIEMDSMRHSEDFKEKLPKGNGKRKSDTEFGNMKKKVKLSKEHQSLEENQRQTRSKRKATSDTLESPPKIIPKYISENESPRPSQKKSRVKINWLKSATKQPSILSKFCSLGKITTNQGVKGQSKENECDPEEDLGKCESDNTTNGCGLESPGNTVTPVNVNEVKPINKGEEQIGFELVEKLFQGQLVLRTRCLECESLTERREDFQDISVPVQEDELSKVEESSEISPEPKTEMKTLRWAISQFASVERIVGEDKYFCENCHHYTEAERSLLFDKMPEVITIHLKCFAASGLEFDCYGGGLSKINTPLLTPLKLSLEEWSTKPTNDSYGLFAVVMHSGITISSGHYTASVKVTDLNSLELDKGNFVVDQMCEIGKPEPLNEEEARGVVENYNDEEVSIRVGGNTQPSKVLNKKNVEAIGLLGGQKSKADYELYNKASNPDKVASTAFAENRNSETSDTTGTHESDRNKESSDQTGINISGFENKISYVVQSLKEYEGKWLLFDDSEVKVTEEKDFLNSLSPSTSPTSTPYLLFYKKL
Excerpt: Deubiquitinating enzymes (DUBs) are a class of enzymes that can cleave isopeptide bond formed between the C-terminal carboxylate of ubiquitin and a lysine side-chain amino group on the target protein. Among them, ubiquitin specific proteases (USPs) constitute the largest DUB family. Human USPs are emerging as promising targets for pharmacological intervention because of their connection to a number of human diseases, including prostate, colon and breast cancer (1, 2), pediatric acute lymphoblastic leukemia (3), and familial cylindromatosis (4). The advantage of inhibiting USPs lies in the potential specificity of therapeutic intervention that can lead to better efficacy and reduce nonspecific side effects.
In a collaboration between the University of Delaware and the NIH Chemical Genomics Center, a high-throughput screen assay was developed to screen for USP1/UAF1 inhibitors. This miniaturized assay has a fluorescent read-out and is used to screen the NIH Molecular Libraries Small Molecule Repository (MLSMR) in order to identify a small molecule that inhibits USP1.
NIH Chemical Genomics Center [NCGC]
NIH Molecular Libraries Probe Centers Network [MLPCN]
Assay Submitter (PI): Zhihao Zhuang, University of Delaware
1. Priolo, C., et al. (2006) The isopeptidase USP2a protects human prostate cancer from apoptosis. Cancer Res 66, 8625-8632
2. Popov, N., et al. (2007) The ubiquitin-specific protease USP28 is required for MYC stability. Nat Cell Biol 9, 765-774
3. De Pitta, C., et al. (2005) A leukemia-enriched cDNA microarray platform identifies new transcripts with relevance to the biology of pediatric acute lymphoblastic leukemia. Haematologica 90, 890-898
4. Kovalenko, A., et al. (2003) The tumour suppressor CYLD negatively regulates NF-kappaB signalling by deubiquitination. Nature 424, 801-805
3 microliters of reagents (buffer in columns 3 and 4 as negative control and 1nM USP1/UAF1 complex in columns 1, 2, and 5-48) are dispensed into Greiner black solid bottom 1536-well assay plates. Compounds are then transferred via Kalypsys pin tool equipped with 1536-pin array (10nl slotted pins, V&P Scientific, San Diego, CA). Following an incubation step of 15 min at room temperature, 1ul of Ub-Rho substrate (150nM final concentration) is added to initiate the reaction. The plates are immediately centrifuged at 1000 rpm for 15 seconds, and subsequently transferred to a ViewLux high-throughput CCD imager (PerkinElmer) wherein kinetic measurements of fluorescence are acquired using 480 nm excitation/540 nm emission filter set (6 reads every 60 seconds, see Table 1). All reagents are diluted in an assay buffer consisting of 50mM HEPES (pH 7.8), 0.5mM EDTA, 0.1 mg/ml BSA, 1mM TCEP, and 0.01% Tween-20.
Potency is the fitted concentration of half-maximal effect.

Row | Structure (SMILES) | Potency
1 | Cn1c(NCCN(CCO)CCCc2ccc([N+](=O)[O-])cc2)cc(=O)n(C)c1=O | inactive
2 | Cc1nc2n(c(=O)c1CCN1CCC(c3noc4cc(F)ccc34)CC1)CCCC2 | inactive
3 | Nc1cccc2c1CN(C1CCC(=O)NC1=O)C2=O (stereo not given) | inactive
4 | CCCc1cc(=O)[nH]c(=S)[nH]1 | inactive
5 | COCCCOc1ccnc(CS(=O)c2nc3ccccc3[nH]2)c1C (stereo not given) | inactive
6 | COc1c2occc2cc2ccc(=O)oc12 | inactive
7 | NS(=O)(=O)c1cc(C(=O)O)c(NCc2ccco2)cc1Cl | inactive
8 | CCC(C)(Oc1ccc(C2(c3ccc(OC(C)(CC)C(=O)O)cc3)CCCCC2)cc1)C(=O)O (stereo not given) | inactive
9 | COC1=C(OC)C(=O)C(CCCCCCCCCCO)=C(C)C1=O | inactive
10 | Nc1ccn([C@@H]2O[C@H](CO)[C@@H](O)C2O)c(=O)n1 (stereo not given in full) | inactive
11 | COc1ccccc1N1CCN(CCN(C(=O)C2CCCCC2)c2ccccn2)CC1 | inactive
12 | CCOC(=O)C(C)Oc1cccc2c(=O)n(CC(=O)Nc3ccc4c(c3)OCCO4)ccc12 (stereo not given) | inactive
13 | O=c1c(O)c(-c2ccc(O)cc2O)oc2cc(O)cc(O)c12 | 50.1 µM (active)
14 | Nc1ccc(S(N)(=O)=O)cc1 | inactive
15 | O=C(NC(Cc1cc(=O)[nH]c2ccccc12)C(=O)O)c1ccc(Cl)cc1 (stereo not given) | inactive
16 | O=C1c2ccccc2-c2n[nH]c3cccc1c23 | inactive
17 | NNc1nncc2ccccc12 | inactive
18 | Cc1ccc(S(=O)(=O)NC(=O)NN2CC3CCCC3C2)cc1 (stereo not given) | inactive
19 | CC(C)(S)[C@@H](N)C(=O)O | inactive
20 | S=c1nc[nH]c2nc[nH]c12 | inactive

Row | Structure (SMILES) | Potency
21 | Oc1ccc2ccccc2c1SSc1c(O)ccc2ccccc12 | inactive
22 | O=C(O)c1cc(=O)c2c(OCC(O)COc3cccc4oc(C(=O)O)cc(=O)c34)cccc2o1 | inactive
23 | CN(C)C(=O)COC(=O)Cc1ccc(OC(=O)c2ccc(N=C(N)N)cc2)cc1 | inactive
24 | Cc1nc(Nc2ncc(C(=O)Nc3c(C)cccc3Cl)s2)cc(N2CCN(CCO)CC2)n1 | inactive
25 | COc1cc(OC)c(C(=O)CCCN2CCCC2)c(OC)c1 | inactive
26 | CNC[C@@H](O)[C@@H](O)[C@H](O)[C@H](O)CO | inactive
27 | Cc1ncc([N+](=O)[O-])n1CC(C)O (stereo not given) | inactive
28 | O=C(NCCO[N+](=O)[O-])c1cccnc1 | inactive
29 | Cc1c(OCC(F)(F)F)ccnc1CS(=O)c1nc2ccccc2[nH]1 (stereo not given) | inactive
30 | NC(=NCc1ccccc1)NC(=O)c1nc(Cl)c(N)nc1N | inactive
31 | CS(=O)(=O)OCCCCOS(C)(=O)=O | inactive
32 | Cc1cc(=O)oc2cc(O)ccc12 | inactive
33 | c1ccc2[nH]c(-c3cscn3)nc2c1 | inactive
34 | Cc1cc2c(s1)Nc1ccccc1N=C2N1CCN(C)CC1 | inactive
35 | Nc1nc(N)c(N=O)c(OCC2CCCCC2)n1 | inactive
36 | O=C(CS(=O)Cc1ccco1)NCC=CCOc1cc(CN2CCCCC2)ccn1 (stereo not given) | inactive
37 | COc1cc2nc(N3CCN(C(=O)C4CCCO4)CC3)nc(N)c2cc1OC (stereo not given) | inactive
38 | O=C(O)c1cn(-c2ccc(F)cc2)c2cc(N3CCNCC3)c(F)cc2c1=O | inactive
39 | CC(C)[C@H](N)C(=O)OCCOCn1cnc2c(=O)[nH]c(N)nc21 | inactive
40 | C=C(c1ccc(C(=O)O)cc1)c1cc2c(cc1C)C(C)(C)CCC2(C)C | 22.4 µM (active)
